# Laboratory results: PubChem BioAssay AID624049 (National Center for Advancing Translational Sciences (NCATS), 2012)
# Activity calls are given as the source filed them. Entries that show only a call come without a potency. The call rests on the fitted dose curve; in most records, active means well fitted inhibition curve with a large enough effect; inactive means no such curve, though single readings can be large or run the other way.
# Biological target: Dual specificity protein kinase CLK3 (Homo sapiens) (UniProt P49761)
# Assay: Reaction Biology data for inhibitors of CLK3: Probe SAR
# Conditions: Reaction Biology CLK3 kinase assay, 10 uM ATP; series mostly up to 10 µM
# Description: Alternative splicing of pre-mRNAs plays a major role in the regulation of eukaryotic gene expression. Alternative splicing is now thought to be one of the primary reasons for the complexity of higher organisms leading to an average of three protein isoforms per gene. Aberrant splicing can lead to a number of diseases and is known to play a role in rare genetic diseases such as progeria syndrome. Hutchinson-Gilford Progeria Syndrome (HGPS) is a pediatric premature aging disease caused by a spontaneous mutation in the lamin A/C (LMNA) gene due to a single point mutation in the lamin A gene effecting 1 in 4 million people. To identify both specific splicing modulators of the lamin A gene as well as general splicing modulators, a cell-based HTS assay was developed using a minigene reporter system (AIDs, 1459 & 1487). […] This AID summarizes the characterization of lead compounds in Clk3. NIH Molecular Libraries Probe Production Centers Network [MLPCN] NIH Chemical Genomics Center [NCGC] MLPCN Grant: MH084827 Assay Submitter (PI): Tom Misteli
# Compound IC50s were determined at Reaction Biology (http://www.reactionbiology.com) with ten concentration points starting at 10 uM in the assay using a 3-fold dilution series. The control compound staurosporine was also tested in the 10-dose IC50 mode with the same 3-fold serial dilution, again starting at 10 uM. All kinase reactions were performed using 10 uM ATP in the assay. 100% activity was taken from kinase reactions with DMSO alone (the vehicle used for compound stock solutions).
# Sequence of Dual specificity protein kinase CLK3 (Homo sapiens) (P49761 whole entry, looked up): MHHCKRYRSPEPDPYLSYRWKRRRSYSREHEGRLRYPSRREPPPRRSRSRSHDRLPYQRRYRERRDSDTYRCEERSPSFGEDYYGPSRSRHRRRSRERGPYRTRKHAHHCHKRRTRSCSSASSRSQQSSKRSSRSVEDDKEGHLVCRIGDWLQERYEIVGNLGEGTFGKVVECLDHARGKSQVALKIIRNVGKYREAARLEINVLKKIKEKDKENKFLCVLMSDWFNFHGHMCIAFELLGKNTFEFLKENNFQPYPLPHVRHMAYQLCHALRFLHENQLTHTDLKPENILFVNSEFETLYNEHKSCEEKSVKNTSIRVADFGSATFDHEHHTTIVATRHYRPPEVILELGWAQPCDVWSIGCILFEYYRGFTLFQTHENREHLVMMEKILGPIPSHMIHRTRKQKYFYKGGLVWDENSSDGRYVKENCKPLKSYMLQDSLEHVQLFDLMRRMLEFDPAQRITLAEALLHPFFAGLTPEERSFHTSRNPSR
row,Structure (SMILES),Potency
1,Cc1nc(CNc2ncnc3ccc(-c4ccc5c(c4)OCO5)cc23)cs1,1260 nM (active)
2,Clc1cc(Cl)cc(CNc2nccc(-c3ccc4c(c3)OCO4)n2)c1,inactive
3,FC(F)(F)c1cc(Br)cc(Nc2nccc(-c3ccc4c(c3)OCO4)n2)c1,inactive
4,FC(F)(F)c1cccc(Nc2nccc(-c3ccc4c(c3)OCO4)n2)c1,inactive
5,c1cncc(CNc2ncncc2-c2ccc3c(c2)OCO3)c1,inactive
6,Clc1cc(Cl)cc(CNc2ncncc2-c2ccc3c(c2)OCO3)c1,inactive
7,c1nc(NCC2CCCO2)c2cc(-c3ccc4c(c3)OCO4)ccc2n1 (stereo not drawn),836 nM (active)
8,Brc1ccc(CNc2nccc(-c3ccc4c(c3)OCO4)n2)cc1Br,3230 nM (active)
9,Clc1ccc(CNc2ccnc(-c3ccc4c(c3)OCO4)n2)cc1Cl,inactive
10,Clc1ccc(CNc2nccc(-c3ccc4c(c3)OCCO4)n2)cc1Cl,inactive
11,c1cncc(CNc2nccc(-c3ccc4c(c3)OCO4)n2)c1,1470 nM (active)
12,Clc1ccc(CNc2ccnc(-c3ccc4[nH]ncc4c3)n2)cc1Cl,inactive
13,Cc1c(-c2ccnc(NCc3ccc(Cl)cc3)n2)sc(=O)n1C,inactive
14,COc1ccc(-c2ccnc(NCc3ccc(Cl)c(Cl)c3)n2)cc1OC,inactive
15,c1cncc(CNc2nccc(-c3ccc4[nH]ncc4c3)n2)c1,2660 nM (active)
16,Clc1ccc(CNc2ncncc2-c2ccc3c(c2)OCO3)cc1Cl,inactive
17,c1cncc(CNc2ccnc(-c3ccc4[nH]ncc4c3)n2)c1,inactive

row,Structure (SMILES),Potency
1,COc1cccc(-c2ccnc(NCc3ccc(Cl)cc3)n2)c1,inactive
2,Cc1c(-c2ccnc(NCc3cccnc3)n2)sc(=O)n1C,inactive
3,COc1ccc(-c2ccnc(NCc3ccc(Cl)c(Cl)c3)n2)cc1,inactive
4,COc1cccc(-c2ccnc(NCc3ccc(Cl)c(Cl)c3)n2)c1,inactive
5,Clc1ccc(CNc2nccc(-c3ccc4[nH]ncc4c3)n2)cc1Cl,2930 nM (active)
6,Clc1ccc(CNc2ncncc2-c2ccc3c(c2)OCO3)cc1,inactive
7,Clc1ccc(CNc2nccc(-c3ccc4c(c3)OCO4)n2)cc1Cl,3630 nM (active)
8,c1cncc(CNc2ccnc(-c3ccc4cn[nH]c4c3)n2)c1,inactive
9,O=[N+]([O-])c1cc(Nc2nccc(-c3ccc4c(c3)OCO4)n2)cc(C(F)(F)F)c1,inactive
10,COc1ccc(-c2ccnc(NCc3ccc(Cl)cc3)n2)cc1,inactive
11,Clc1ccc(CNc2nccc(-c3ccc4cn[nH]c4c3)n2)cc1Cl,inactive
12,Clc1ccc(Nc2nccc(-c3ccc4c(c3)OCO4)n2)cc1,inactive
13,Cc1nc(CN(C)c2ncnc3ccc(-c4ccc5[nH]ncc5c4)cc23)cs1,792 nM (active)
14,Brc1cc(Br)cc(CNc2nccc(-c3ccc4c(c3)OCO4)n2)c1,inactive
15,c1cc(-c2ccc3c(c2)OCO3)nc(Nc2ccc3c(c2)OCO3)n1,inactive
16,Cc1nc(CN(C)c2ncnc3ccc(-c4ccc5c(c4)OCO5)cc23)cs1,403 nM (active)
